Screening data as filed in PubChem BioAssay.
The list is not random: actives were taken first. Their share in the collection is about 9.4%.
HTT cytoprotect – protects HTT-Q103 PC12 cells, measured by ATP. PC12 HTT-Q103 induced, cytoprotection, ATP luminescence, 40 h. Potency, µM (highest dose often 56.4 µM), for the others: cytoprotection (ATP increase), most hits filed as activators. 230,000 tested, 0.14% active. AID 1471; also: potency is read from the fitted curve at half-maximal effect; % of control where 0% means no effect; nearly all actives have a fitted effect of over 45% in size
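ATP quantification (ATPlite) reports survival of PC12 cells in which tebufenozide, 100 nM final, switches on Htt exon 1 with 103 glutamines linked to GFP; compounds are titrated.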
IMPase Li inh – IMPase inhibition in cells with lithium potentiation; CHO-M1 cells, IP1 TR-FRET (IP-One), carbachol + lithium; 210,000 tested, 0.35% active; Potency, µM (top dose mostly 59.4 µM), for the others: at the top dose activity, negative = IMPase inhibition, hits mostly inhibitors;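 also: IP1 builds up when IMPase is blocked and the TR-FRET signal falls; potency is read from the fitted curve at half-maximal effect; plate controls were basal vehicle for no effect and high inhibitor control for full effect; nearly all actives have a fitted effect of over 50% in size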
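Readout is a homogeneous TR-FRET IP1 immunoassay (Ex 320, Em 665 and 620), where raised cytosolic IP1 lowers signal. Cells were CHO-M1 treated 30 min at 37C with test compounds plus a little lithium; AC50 values came from Hill-equation fitting.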
HTT aggregate – mutant huntingtin aggregation inhibition. 220,000 tested, 1.1% active. PC12 HttQ103-GFP aggregates, Acumen cytometry, 40 h. Potency, µM (top dose mostly 46.1 µM), without a hit: at the highest dose activity change, negative = inhibition, usual class: inhibitors; also: potency is read from the fitted curve at half-maximal effect; % is scaled to controls: 0 for no effect and ±100 for the full control effect; nearly all actives have a fitted effect of over 60% in size
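Multiplexed with ATP-based cell death, this channel scores GFP aggregates in PC12 cells expressing inducible HTTex1-Q103-GFP. Induction used 100 nM tebufenozide; compounds were tested in concentration series.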
HPGD inh – inhibitors of human 15-hydroxyprostaglandin dehydrogenase (HPGD); Potency, µM, without a hit: at the highest dose activity change, negative = inhibition, hits mostly inhibitors; P15428; AID 894; 150,000 tested, 4.3% active; purified HPGD, NADH fluorescence kinetic, PGE2 substrate; active = well fitted inhibition curve with a large enough effect, not every such curve was filed as active; inconclusive = small, poorly fitted or top-dose-only effect, or another doubt; inactive = no such curve, though single readings can be large or run the other way; also: potency is read from the fitted curve at half-maximal effect; % is scaled to controls: 0 for no effect and ±100 for the full control effect
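NADH formation kinetics: reaction with 30 uM PGE2 and 1 mM NAD+ (final), 20 nM enzyme, Tris-HCl pH 8 with Tween 20, after 15 min compound preincubation at room temperature. Fluorescence change, last versus first of five reads.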
ALDH1A1 block – ALDH1A1 (human) enzyme inhibition | Purified ALDH1A1, NADH fluorescence, propionaldehyde substrate | 220,000 tested, 7.3% active | Potency, µM (top dose mostly 75.3 µM), without a hit: at the top dose activity, negative = inhibition, hits mostly inhibitors | AID 1030; active = well fitted inhibition curve with a large enough effect, not every such curve was filed as active; inconclusive = small, poorly fitted or top-dose-only effect, or another doubt; inactive = no such curve, though single readings can be large or run the other way;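 also: potency is read from the fitted curve at half-maximal effect; plate controls were no enzyme wells and a reference inhibitor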
Target sequence (P00352 whole entry, looked up): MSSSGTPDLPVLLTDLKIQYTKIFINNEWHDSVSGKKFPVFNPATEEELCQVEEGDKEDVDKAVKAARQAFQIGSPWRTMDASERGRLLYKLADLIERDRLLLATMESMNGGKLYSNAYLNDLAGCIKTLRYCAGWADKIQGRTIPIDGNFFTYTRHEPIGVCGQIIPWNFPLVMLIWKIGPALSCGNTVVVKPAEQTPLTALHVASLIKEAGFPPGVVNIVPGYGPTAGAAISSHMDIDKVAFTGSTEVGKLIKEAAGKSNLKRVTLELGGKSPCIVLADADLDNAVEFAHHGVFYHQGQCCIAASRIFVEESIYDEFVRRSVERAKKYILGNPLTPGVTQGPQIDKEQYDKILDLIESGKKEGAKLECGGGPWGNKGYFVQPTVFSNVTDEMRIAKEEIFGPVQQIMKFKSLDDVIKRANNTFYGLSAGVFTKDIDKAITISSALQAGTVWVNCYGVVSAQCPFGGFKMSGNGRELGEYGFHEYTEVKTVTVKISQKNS
IMPase cell inh – cell-permeable inhibitors of inositol monophosphatase (IMPase). 120,000 tested, under 10 active. CHO-M1 cells, IP1 accumulation, HTRF TR-FRET ratio. inhibition (IP1 accumulation), % at 46.1 µM. P97697; active = well fitted curve in the direction sought with a large enough effect in the signal ratio, not every such curve was filed as active; inconclusive = small, poorly fitted or top-dose-only effect, or a change in a side signal; inactive = no such curve, though single readings can be large or run the other way; the % refers to the signal ratio;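 also: cells stimulated with carbachol in lithium chloride buffer; plate controls were DMSO basal wells for no effect and reference inhibitor wells for full effect; higher means more IMPase inhibition seen as more IP1 and lower FRET ratio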
Target sequence (P97697 whole entry, looked up): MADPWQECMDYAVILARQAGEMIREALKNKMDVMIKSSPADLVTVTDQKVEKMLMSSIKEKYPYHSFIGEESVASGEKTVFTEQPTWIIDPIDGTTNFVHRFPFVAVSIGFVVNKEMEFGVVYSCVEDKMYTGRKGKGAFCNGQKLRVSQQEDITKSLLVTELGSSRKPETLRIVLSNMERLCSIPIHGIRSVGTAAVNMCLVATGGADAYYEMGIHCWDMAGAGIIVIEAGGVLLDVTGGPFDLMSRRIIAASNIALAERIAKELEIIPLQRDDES
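Seeded CHO-M1 cells were dosed with compound at up to 46 uM, stimulated with carbachol for 30 min, then lysed in IP-One detection reagents. Higher IP1 lowers the TR-FRET signal.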
* hit, by the source's call; ? = inconclusive; / = no result given; ! = not active in a repeat; [ ] = another dose, or the depositor's remark. Unless noted, calls follow the shape of the dose curve; as a rule, active = well fitted curve in the direction sought with a large enough effect; inconclusive = small, poorly fitted or top-dose-only effect, or another doubt; inactive = no such curve, though single readings can be large; an effect the other way counts as inactive or inconclusive.

SMILES	HTT cytoprotect	IMPase Li inh	HTT aggregate	HPGD inh	ALDH1A1 block	IMPase cell inh
Cc1cc(C)c(C)c(S(=O)(=O)N2CCN(c3ccc(O)cc3)CC2)c1C	-38%	0%	?	/	22µM*	/
CN1CCc2nc(SCC(=O)Nc3cccc(F)c3)c(C#N)c(-c3cccs3)c2C1	-19%	25%[38.3 µM]	25%	-25%	8.9µM*	5
COC(=O)c1ccc(NC(=O)CN2CCN(S(=O)(=O)c3cc(Cl)ccc3OC)CC2)cc1	11%[10 µM]	21%	-2%	-31%	2µM*	2
CC12C=C(/C=C/CCc3ccco3)C(C)(C1)[C@H](CCc1ccco1)CC2=O (stereo partly drawn)	-23%	7%	/	-4%	?	/
Cc1c(C(=O)N2CCC(C)CC2)sc2ncnc(N(C)c3ccccc3)c12	-19%[10 µM]	3%	20µM*	8.9µM*	?	?
O=C(c1ccc(CN2CCc3ccccc3C2)cc1)N1CCCCC1	-10%	6%[38.3 µM]	-25%	2.5µM*	?	-9
CC(C)Sc1nc2sc3c(c2c(=O)n1Cc1ccccc1)CCCC3	/	/	/	/	/	-5
COc1ccc(S(=O)(=O)N/N=C(/C)c2ccc(Cl)cc2)cc1	-30%	3%[38.3 µM]	-9%	0%	?	-1
COc1ccc(-c2cc(=O)oc3cc(OC(=O)C4CCCCC4)ccc23)cc1	-3%[10 µM]	-5%	?	?	-3%	/
c1ccc(CCNc2nc3ccccc3n3nnnc23)cc1	-22%	3.5µM*	-9%	-22%	10%	?
Cc1ccc(S(=O)(=O)Cn2nnnc2CN2CCOCC2)cc1	9%[10 µM]	12%[38.3 µM]	14%[9.22 µM]	-3%	-15%	8
COc1ccc(/C=N/Nc2cc(C)nc(-n3nc(C)cc3C)n2)cc1	-8%[10 µM]	8%	14µM*	-4%	-1%	/
CCOc1ccccc1-n1nnnc1SCC(=O)Nc1cc(C)on1	-15%	-2%[38.3 µM]	-2%	3%	8.9µM*	?
Fc1c(F)c(F)c(N/N=C/c2c[nH]c3ccccc23)c(F)c1F	-39%[10 µM]	9%	?	-4%	32µM*	-3
CCCOc1ccc(C(=O)N2CCCc3ccccc32)cc1	-2%[0.074 µM]	26%[38.3 µM]	-5%	16µM*	6.3µM*	-6
COC(=O)c1cc(Cl)c(NC(=O)/C=C/c2ccc(OC)c(OC)c2)cc1OC	10%[10 µM]	10µM*	5%	?	?	-8
CSC1=N/C(=C\c2ccc(C)s2)C(=O)S1	5%[10 µM]	3%	3%	-5%	-14%	/
O=C(c1scc2c1CCCC2)N1CCCCC1	8%	20%[38.3 µM]	19%	8.9µM*	-8%	-1
COc1ccc(-c2nc3c(c4c2C[C@H](c2ccccc2)OC4)CN(S(=O)(=O)c2ccc(Cl)c4nonc24)CC3)c(C)c1	-5%[10 µM]	3%	/	-3%	?	/
COC(=O)c1ccc(Nc2cc(C)nc3nc(C)nn23)cc1	-4%	-5%	-12%	-26%	7%	/
CC(=O)NC1C(OC2OC(CC(O)C3OC([N+]4=CCC(=O)NC4=O)C(O)C3O)C(O)C(O)C2NC(=O)/C=C/CCCCCCCCC(C)C)OC(CO)C(O)C1O (stereo not drawn)	-169%	21%	/	/	-6%	/
COc1ccccc1-n1cnnc1SCC(=O)c1ccc[nH]1	13%[10 µM]	11%[38.3 µM]	-3%	-4%	?	0
COc1cccc(C(=O)/C=C/Nc2cc(C)ccc2O)c1	-31%	16%[38.3 µM]	?	?	25µM*	14
Fc1ccccc1C(NCCc1ccc(Cl)cc1)c1nnc(-c2ccccc2)o1 (stereo not drawn)	/	/	/	/	/	-3
Cn1c(C(=O)N2CCc3ccccc3C2)cc2oc3ccccc3c21	0%[10 µM]	16%	?	0.71µM*	-8%	12
SMILES	HTT cytoprotect	IMPase Li inh	HTT aggregate	HPGD inh	ALDH1A1 block	IMPase cell inh
O=C(c1ccc(S(=O)(=O)c2cccc(Cl)c2)c([N+](=O)[O-])c1)N1CCN(c2ccccn2)CC1	-205%	13%	11µM*	/	-4%	/
COc1ccc2nc(Nc3ccccc3)sc2c1	-131%	41%	-7%	/	2%	/
CCCn1c(=O)[nH]c2nc(-c3ccc(S(=O)(=O)O)cc3)[nH]c2c1=O	-14%	?	/	?	?	?
CC(C)CNC(=O)CSc1ccc(Cl)cc1	-35%[10 µM]	17%[38.3 µM]	-4%	16µM*	5%	-7
CCc1nc2nc(C)c(NS(=O)(=O)c3ccc(C(C)(C)C)cc3)c(=O)n2[nH]1	/	/	/	/	/	-8
COc1ccc2c(Cl)c(C(N)=O)sc2c1	-27%	?	?	-13%	-1%	?
COc1ccc(OC2C=CC(c3ccccc3)OC2CO)c(C(C)=O)c1 (stereo not drawn)	-5%[10 µM]	/	/	/	-3%[13.5 µM]	/
Cc1ccc(S(=O)(=O)c2nc(-c3ccccc3)oc2NCc2cccnc2)cc1	-11%	5%[38.3 µM]	-14%	-19%	28µM*	-5
COc1ccc(C)cc1Nc1cc(C)nc2nc(C)nn12	-9%	30%[38.3 µM]	11%	1.4µM*	7%	1
CC(C)CCn1c(O)c(N=Nc2ccccn2)c2ccccc21	19%[10 µM]	11%	0%	-10%	0.35µM*	/
COc1ccc(OCCSc2nnc(C(C)NC(=O)c3ccccc3F)n2C)cc1 (stereo not drawn)	2%[10 µM]	14%	5%	/	2%	/
O=C(O)Cn1cc(C(=S)N2CCOCC2)c2ccccc21	-11%	6%[38.3 µM]	11%	18µM*	19µM*	-6
C=CC(=O)N=c1sc2ccccc2n1-c1ccccc1	-137%	21%	?	/	0.22µM*	/
O=C1C2C3C=CC(C3)C2C(=O)N1Cc1ccccc1 (stereo not drawn)	14%	16%[38.3 µM]	-7%	7%	?	6
O=C(CN1CCN(S(=O)(=O)c2ccccc2F)CC1)Nc1ccccc1C(=O)c1ccccc1	/	15%	-21%	/	2.8µM*	/
COc1ccccc1Nc1nc(Cl)c(C=O)s1	-6%[10 µM]	-11%	-1%	/	18µM*	/
CCOc1ccc(NC(=O)C2CC(=O)N3CCCN=C3S2)cc1 (stereo not drawn)	-6%	6%[38.3 µM]	17%	1%	14µM*	2
Cc1c(-c2ccccc2)sc(Br)c1C(=O)N1CCOCC1	-11%	6%[38.3 µM]	-13%	1.6µM*	13%	4
Cc1cc(O)c(/C=N/Nc2ccccc2)c(=O)o1	-9%[10 µM]	62%[38.3 µM]	-7%	-30%	7.9µM*	39
C=CCNC(=O)/C(C#N)=C/c1c(N(Cc2ccccc2)Cc2ccccc2)nc2ccccn2c1=O	?	7%	?	-18%	7.1µM*	7
O=C(CSc1nc(-c2ccco2)cc(C(F)(F)F)n1)NC1CCCC1	-1%	-2%[38.3 µM]	-19%	14µM*	?	-4
c1ccc(CSc2n[nH]c(-c3ccco3)n2)cc1	-35%	13%[38.3 µM]	-12%	13µM*	-5%	?
O=C(CN1CCCC1)Nc1ccccc1C(=O)c1ccccc1	5%[10 µM]	/	-4%[9.22 µM]	/	14%	/
CC(=O)/C=C/c1ccccc1O	30%[10 µM]	-1%	-2%	/	4%	/
CC1CC(C)CN(Cc2nc3c(c(=O)n(C)c(=O)n3C)n2CCN2CCOCC2)C1 (stereo not drawn)	-11%	2%[38.3 µM]	7%[9.22 µM]	-1%	7.9µM*	2
